Assay results: PubChem BioAssay (NCATS)
Inconclusive results are not listed. Entries that show only a call come without a potency. Unmarked numbers belong to inactive results. Calls of active or inactive are those of the source. The call rests on the fitted dose curve; in most records, active means well fitted curve in the direction sought with a large enough effect; inconclusive means small, poorly fitted or top-dose-only effect, or another doubt; inactive means no such curve, though single readings can be large; an effect the other way counts as inactive or inconclusive.

Experiments:
[1] = Primary qHTS for inhibitors of nuclear receptor binding SET domain protein 2 (NSD2) in an isogenic RCH-ACV NSD2 p.E1099K mutant (9B) (AID 1645876)
[2] = Primary qHTS for inhibitors of nuclear receptor binding SET domain protein 2 (NSD2) in an RCH-ACV wild type WT cells (2C) (AID 1645877)
Further: nearly all actives have a fitted effect of over 70% in size.
Potency means the concentration at half of the fitted maximal effect.

| Structure (SMILES) | Potency [1] | Potency [2] | outcome [1] | activity change, negative = cell killing [2] |
| --- | --- | --- | --- | --- |
| C[N+]1(C)CCCC(OC(=O)C(O)(c2ccccc2)c2ccccc2)C1 (stereo unspecified) | inactive | inactive |  |  |
| Cc1cc(-n2nc3ccc(Cl)cc3n2)c(O)c(C(C)(C)C)c1 | inactive | inactive |  |  |
| COc1ccccc1OC(=O)Oc1ccccc1OC | inactive | inactive |  |  |
| CC1CC(OC(=O)c2ccccc2O)CC(C)(C)C1 (stereo unspecified) | inactive | inactive |  |  |
| CC(=O)N[C@@H](Cc1ccc(O)cc1)C(=O)O | inactive | inactive |  |  |
| COC(=O)c1ccc(O)cc1 | inactive | inactive |  |  |
| O=C(O)C(S)C(S)C(=O)O (stereo unspecified) | inactive | inactive |  |  |
| O=S1(=O)OC(c2ccc(O)cc2)(c2ccc(O)cc2)c2ccccc21 | inactive | inactive |  |  |
| CC(N)CCCC(C)(C)O (stereo unspecified) | inactive | inactive |  |  |
| CCOC(=O)[C@H](CCc1ccccc1)N[C@@H](C)C(=O)N1CCC[C@H]1C(=O)O | inactive | inactive |  |  |
| CC(C)=CCC/C(C)=C/CO | inactive | inactive |  |  |
| CC1(C)S[C@@H]2[C@H](N=CN3CCCCCC3)C(=O)N2[C@H]1C(=O)O | inactive | inactive |  |  |
| CC(C)C[C@@H](N)C(=O)O | inactive | inactive |  |  |
| C[N+](C)(C)CC(O)CC(=O)[O-] (stereo unspecified) | inactive | inactive |  |  |
| CNCc1ccccc1 | inactive | inactive |  |  |
| CC[N+](C)(CC)CCOC(=O)C1c2ccccc2Oc2ccccc21 | inactive | inactive |  |  |
| CCOc1ccc(C(=O)OCCN(CC)CC)cc1 | inactive | inactive |  |  |
| CCCCCCCCCCCCCCCCCCO | inactive | inactive |  |  |
| CCc1cccc(CC)c1NC(=O)CN(CC(=O)O)CC(=O)O | inactive | inactive |  |  |
| Cc1c(I)c(=O)n(-c2ccccc2)n1C | inactive | inactive |  |  |
| CCCCCCCCCCOc1cc2c(=O)c(C(=O)OCC)c[nH]c2cc1OCC |  |  | inactive [at 4.96 µM] | 4.45% [at 4.96 µM] |
| Cc1c(Cn2ccnc2)c2ccccc2n1CCC(=O)O | inactive | inactive |  |  |
| O=C(OOC(=O)c1ccccc1)c1ccccc1 | inactive | inactive |  |  |
| Cc1c(C)c2c(c(C)c1OC(=O)c1cccnc1)CC[C@@](C)(CCC[C@H](C)CCC[C@H](C)CCCC(C)C)O2 | inactive | inactive |  |  |
| Cc1ccccc1N=Nc1ccc(N=Nc2c(O)ccc3ccccc23)c(C)c1 | inactive | inactive |  |  |
| O=C1c2ccccc2S(=O)(=O)N1CCCCN1CCN(c2ncccn2)CC1 | inactive | inactive |  |  |
| CN(C/C=C/C#CC(C)(C)C)Cc1cccc2ccccc12 | inactive | inactive |  |  |

| Structure (SMILES) | Potency [1] | Potency [2] | outcome [1] | activity change, negative = cell killing [2] |
| --- | --- | --- | --- | --- |
| CCCCC1(COC(=O)CCC(=O)O)C(=O)N(c2ccccc2)N(c2ccccc2)C1=O | inactive | inactive |  |  |
| CC(C)(C)C(=O)OCOC(=O)[C@@H]1N2C(=O)[C@@H](NC(=O)[C@H](N)c3ccccc3)[C@H]2SC1(C)C | inactive | inactive |  |  |
| Nc1c2c(nc3c1CCC3)CCCC2 | inactive | inactive |  |  |
| C=CCSCC1Nc2cc(Cl)c(S(N)(=O)=O)cc2S(=O)(=O)N1 (stereo unspecified) | inactive | inactive |  |  |
| NS(=O)(=O)c1ccc(C(=O)O)cc1 | inactive | inactive |  |  |
| CCCCCCCC(=O)OCC(O)CO (stereo unspecified) | inactive | inactive |  |  |
| NS(=O)(=O)c1cc(C2(O)NC(=O)c3ccccc32)ccc1Cl (stereo unspecified) | inactive | inactive |  |  |
| c1ccc2[nH]ccc2c1 | inactive | inactive |  |  |
| CN1C(=O)CC(c2ccccc2)C1=O (stereo unspecified) | inactive | inactive |  |  |
| Nc1ccncc1N | inactive | inactive |  |  |
| COC(=O)N/N=C/c1c[n+]([O-])c2ccccc2[n+]1[O-] | 23.7 µM (active) | 7.5 µM (active) |  |  |
| NC(=O)CC[C@@H](N)C(=O)O | inactive | inactive |  |  |
| Cc1cc(C)c(NC(=O)CN(CC(=O)O)CC(=O)O)c(C)c1Br | inactive | inactive |  |  |
| CC(C(=O)O)c1ccc2c(c1)Cc1cccnc1O2 (stereo unspecified) | inactive | inactive |  |  |
| CN1CCCN=C1COC(=O)C(O)(c1ccccc1)C1CCCCC1 (stereo unspecified) | inactive | inactive |  |  |
| O=C(O)c1cc(=O)c2ccccc2o1 | inactive | inactive |  |  |
| O=C(CCBr)N1CCN(C(=O)CCBr)CC1 | inactive | inactive |  |  |
| CC1CCc2cc(F)cc3c(=O)c(C(=O)O)cn1c23 (stereo unspecified) | inactive | inactive |  |  |
| CC(=O)Oc1cccc(C)c1 | inactive | inactive |  |  |
| CN1C(C)(C)CCCC1(C)C | inactive | inactive |  |  |
| C=CCNC(N)=S | inactive | inactive |  |  |
| COc1cc(O)cc(O)c1 | inactive | inactive |  |  |
| C[N+](C)(C)CC[N+]1(C)Cc2c(Cl)c(Cl)c(Cl)c(Cl)c2C1 | inactive | inactive |  |  |
| COc1ccccc1OCC(O)CO (stereo unspecified) | inactive | inactive |  |  |
| O=C1CC[C@@H](C(=O)O)N1 | inactive | inactive |  |  |
| Nc1ccc(S(=O)(=O)c2ccc(N)cc2)cc1 | inactive | inactive |  |  |
